Bioassay records: PubChem BioAssay, Sanford-Burnham Center for Chemical Genomics
Hits are enriched below; roughly 3% of the tested compounds scored in any of these assays.
TRAIL sens C8: caspase-8 TRAIL sensitization; inhibition (viability loss, TRAIL sensitization), % at 10 µM; NB7+C8 cells + TRAIL, ATPlite viability luminescence; hit rate 1% among 360,000;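 active means compounds causing at least 50% loss of cell viability in the single-dose screen, relative to plate controls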
SENP8 block-1: inhibitors of human SENP8 protease | Q96LD8 | recombinant SENP8, Nedd8 substrate fluorescence | inhibition, % at 20 µM | hit rate 0.64% among 360,000 | AID 602440; in the data active means inhibition mostly above about 40%, no sharp cut-off; inactive means mostly below about 27%
Target sequence (Q96LD8 whole entry, looked up): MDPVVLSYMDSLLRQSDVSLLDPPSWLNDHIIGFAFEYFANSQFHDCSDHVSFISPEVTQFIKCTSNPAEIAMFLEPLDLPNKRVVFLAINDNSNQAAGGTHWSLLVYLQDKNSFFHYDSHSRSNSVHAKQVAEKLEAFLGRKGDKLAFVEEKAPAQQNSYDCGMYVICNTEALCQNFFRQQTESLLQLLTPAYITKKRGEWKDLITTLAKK
SENP7 inh: blocks the human protease SENP7; inhibition, % at 5 µM; hit rate 1.5% among 330,000; recombinant SENP7, Z-RLRGG-aminoluciferin luminescence, 40 min; Q9BQF6;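 active means inhibition above about 50% at the single test dose, limit read from the data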;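 further: plate controls were DMSO with enzyme for no effect and no enzyme buffer wells for full effect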
SENP8 block-2: SENP8 protease inhibition; hit rate 1.2% among 330,000; Q96LD8; inhibition, % at 10 µM; purified SENP8, Z-RLRGG-aminoluciferin cleavage, luminescence; in the data active means inhibition above about 50%
SENP6 inh: SENP6 protease inhibition | Q9GZR1 | Recombinant SENP6 catalytic domain, aminoluciferin luminescence | inhibition, % at 10 µM | hit rate 1.8% among 330,000 | AID 2599;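 active means inhibition above about 50% at the single tested dose, limit read from the data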;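 further: plate controls were DMSO wells with enzyme for no effect and DMSO wells lacking enzyme for full effect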
Target sequence (Q9GZR1 628-1112 limits assumed): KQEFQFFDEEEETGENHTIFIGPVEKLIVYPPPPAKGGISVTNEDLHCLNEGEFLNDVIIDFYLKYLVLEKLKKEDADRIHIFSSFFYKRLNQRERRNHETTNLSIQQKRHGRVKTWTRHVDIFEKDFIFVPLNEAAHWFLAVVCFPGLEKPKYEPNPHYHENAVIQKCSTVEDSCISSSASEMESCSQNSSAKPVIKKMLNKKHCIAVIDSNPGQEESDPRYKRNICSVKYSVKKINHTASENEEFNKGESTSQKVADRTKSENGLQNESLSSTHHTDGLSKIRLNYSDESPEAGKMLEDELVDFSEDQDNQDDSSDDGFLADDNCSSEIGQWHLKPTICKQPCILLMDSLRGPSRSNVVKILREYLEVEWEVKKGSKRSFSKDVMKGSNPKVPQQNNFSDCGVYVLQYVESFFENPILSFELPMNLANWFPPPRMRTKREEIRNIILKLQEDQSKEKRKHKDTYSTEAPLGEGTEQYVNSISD
PPC-1+TRAIL kill: compounds killing PPC-1 cancer cells with TRAIL present (potentiator screen, no TRAIL-free arm); AID 1443; hit rate 0.41% among 220,000; PPC-1 cells + TRAIL, ATPLite viability luminescence; cell killing (% activity), % at 4 µM or 5 µM;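 active means cell killing above 50% in the first pass at 4 µM, then a duplicate retest at 5 µM averaging 50% or more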;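 further: plate controls were cells with TRAIL plus DMSO for no effect and medium-only wells lacking cells for full effect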
SENP8 conf-1: human SENP8 inhibition, confirmed; shares compounds with SENP7 inh; Recombinant SENP8, Z-RLRGG-aminoluciferin luminescence, 60 min; inhibition, % at 12.5 µM; hit rate 40% among 6,200; AID 488912;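 active means mean inhibition across replicates above about 50%, limit read from the data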
SENP6 confirm: human SENP6 inhibition, confirmed; inhibition, % at 12.5 µM; AID 488915; shares compounds with SENP7 inh; recombinant SENP6, Z-RLRGG-aminoluciferin luminescence; hit rate 58% among 6,200
SENP7 confirm: human SENP7 inhibition, confirmed | shares compounds with SENP7 inh | recombinant SENP7, Z-RLRGG-aminoluciferin luminescence, 40 min | inhibition, % at 12.5 µM | hit rate 69% among 6,200
Casp3 SENP sel: selectivity test for SENP inhibitors: human caspase-3 inhibition; shares compounds with SENP7 inh; hit rate 60% among 6,200; purified caspase-3, Z-DEVD-aminoluciferin luminescence, 60 min; inhibition, % at 12.5 µM;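 active means mean inhibition above about 50%, limit read from the data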;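 further: plate controls were enzyme with DMSO for no effect and wells without caspase-3 for full effect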
Luc interf: counter-screen for SENP inhibitors: luminescence interference; shares compounds with SENP7 inh; Pre-incubated SENP8/Z-RLRGG-aminoluciferin, luciferase luminescence interference; inhibition, % at 12.5 µM; hit rate 39% among 6,200; AID 488919;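 active means mean inhibition above about 50% when retested at one dose, limit read from the data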;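 further: plate controls were DMSO wells with completed reaction for no effect and substrate without enzyme for full effect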
SENP8 conf-2: SENP8 (human) inhibition, single concentration confirmation; shares compounds with SENP8 block-1; purified SENP8, Nedd8-AMC/pro-Nedd8 cleavage fluorescence, 30 min; AID 624319; inhibition, % at 25 µM; hit rate 15% among 1,400; in the data active means inhibition mostly above about 39%, no sharp cut-off; inactive means mostly below about 34%
* = called active by the depositor; / = no result given.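 How the source made its calls, unless noted: active means mean inhibition above about 50% in the one-dose retest (limit read from the data); inactive means the rest.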

SMILES | TRAIL sens C8 | SENP8 block-1 | SENP7 inh | SENP8 block-2 | SENP6 inh | PPC-1+TRAIL kill | SENP8 conf-2 | others
COC(=O)Cc1cc(=O)[nH]c(/N=C(\N)Nc2ccc(C(C)C)cc2)n1 | 5 | 13 | -5 | -1 | 2 | 8 | /
CC(O)(c1ccc(F)c(F)c1)c1nc(-c2cc(F)cc(F)c2)cs1 (stereo not drawn) | 8 | 6 | / | / | / | / | /
Cc1ccc(C2=NNC(c3cccc(F)c3)S2)cc1 (stereo not drawn) | 66* | -166 | 95* | 87* | 89* | / | / | SENP8 conf-1=46;SENP6 confirm=51*;SENP7 confirm=45;Casp3 SENP sel=51*;Luc interf=10
OCc1ccccc1O[C@@H]1O[C@H](CO)[C@@H](O)[C@H](O)[C@H]1O | 13 | 49* | -3 | 2 | -3 | / | 3
NNC(=O)c1ccc2nc(-c3ccc(Br)cc3)cn2c1 | 31 | -352 | -9 | -7 | 2 | 42 | /
COc1ccccc1-c1csc(C(O)c2ccc(F)c(F)c2)n1 (stereo not drawn) | -5 | 8 | / | / | / | / | /
C(=N\Nc1ccccc1)/c1nc2ccccc2s1 | 12 | 6 | 75* | 58* | 36 | 32 | / | SENP8 conf-1=-18;SENP6 confirm=12;SENP7 confirm=82*;Casp3 SENP sel=28;Luc interf=-4
CCOC(=O)C1CCN(c2ccc(-c3cccs3)nn2)CC1 | 40 | -23 | 95* | 91* | 96* | / | / | SENP8 conf-1=94*;SENP6 confirm=94*;SENP7 confirm=100*;Casp3 SENP sel=96*;Luc interf=90*
CCN(CC)c1ccc(NC(=O)c2ccc(Br)o2)cc1 | 32 | 12 | 27 | 13 | -16 | -14 | /
NC(=O)c1ccc(N=C2C(=O)Nc3ccc([N+](=O)[O-])cc32)cc1 | -1 | 86* | -3 | 7 | 33 | 17 | 100*
COc1ccc(C2=NN(CN3C(=O)C(=O)c4ccccc43)C(c3ccc(C)cc3)C2)cc1 (stereo not drawn) | -2 | 7 | -9 | -7 | -1 | 28 | /
C[C@H]1CCCCO[C@H](CN(C)Cc2ccc(C(=O)O)cc2)[C@@H](C)CN([C@@H](C)CO)C(=O)c2cc(NS(=O)(=O)c3cn(C)cn3)ccc2O1 | -2 | 3 | / | / | / | / | /
CCOC(=O)COc1cc(-n2c(=S)[nH]c3ccccc3c2=O)c(Cl)cc1Cl | -2 | -6 | -5 | -5 | -9 | 4 | /
COc1ccc(CNC(=O)[C@@H](NC(=O)C2CCN(C(=O)[C@@H](N)CC(C)C)CC2)C(C)C)cc1 | 6 | 52* | 13 | -6 | -10 | / | 9
CC1=NN(c2ccccc2)C(=O)C1N=Nc1ccccc1 (stereo not drawn) | 9 | 32 | -1 | -4 | -8 | 24 | /
CCC(=O)Nc1ccc(NC(=O)CSc2nnnn2Cc2ccccc2)cc1C | -6 | -1 | -1 | 7 | -3 | / | /
Cc1[nH]n(C(N)=S)c(=O)c1N=Nc1cccc(C(F)(F)F)c1 | -1 | 25 | 38 | 81* | 79* | / | / | SENP8 conf-1=-6;SENP6 confirm=1;SENP7 confirm=8;Casp3 SENP sel=5;Luc interf=1
CCOC(=O)/C(C#N)=C1/C=Cc2ccccc2N1CC | -3 | 41* | 2 | 5 | -8 | 24 | 18
O=C(O)c1cccc(NC(=O)c2cc(NC(=O)c3ccccc3)cc(NC(=O)c3ccccc3)c2)c1 | -7 | 0 | 10 | -2 | 90* | / | / | SENP8 conf-1=15;SENP6 confirm=8;SENP7 confirm=0;Casp3 SENP sel=-5;Luc interf=-5
CCOc1cc(/C=C2/SC(=Nc3ccccc3)N(Cc3cccnc3)C2=O)ccc1OCC#N | 7 | 40* | 0 | 4 | -21 | 4 | 15
CC1(C)C(=O)C=CC(=O)C(C)(C)C(=O)C=CC(=O)C(C)(C)C2=CC=C(O2)C(C)(C)C(=O)C=CC1=O | 16 | 48* | / | / | / | / | 12
O=C(NC1CCCC1)C(c1ccccc1)n1c(-c2ccc3c(c2)CCO3)nc2ccccc21 (stereo not drawn) | 2 | 2 | / | / | / | / | /
Nc1c(Cl)ncnc1N/N=C/c1cccc(O)c1 | -10 | -198 | 34 | 25 | 56* | 31 | / | SENP8 conf-1=40;SENP6 confirm=36;SENP7 confirm=70*;Casp3 SENP sel=68*;Luc interf=25
N#Cc1cn(-c2cccc(C(F)(F)F)c2)c(=O)[nH]c1=O | -5 | 12 | 4 | 12 | -3 | / | /
OCCNC(=S)Nc1cccc(Cl)c1Cl | -8 | 12 | 6 | 0 | -13 | 8 | /
SMILES | TRAIL sens C8 | SENP8 block-1 | SENP7 inh | SENP8 block-2 | SENP6 inh | PPC-1+TRAIL kill | SENP8 conf-2 | others
O=C(CSc1cn(CCNC(=O)c2cccs2)c2ccccc12)NC1CCCC1 | 1 | 0 | 6 | -1 | -4 | 16 | /
CCN1C(=O)c2cccc3c(NC(=O)C4CCCCC4)ccc1c23 | 3 | 11 | 72* | 0 | -6 | 20 | / | SENP8 conf-1=-8;SENP6 confirm=-2;SENP7 confirm=-5;Casp3 SENP sel=-5;Luc interf=-6
C/C(=N\N=C(/N)c1nonc1N)c1ccc2c(c1)OCO2 | 32 | 43* | 92* | 82* | 84* | 17 | 15 | SENP8 conf-1=88*;SENP6 confirm=88*;SENP7 confirm=100*;Casp3 SENP sel=91*;Luc interf=28
COc1cccc(Nc2cc(N3CCOCC3)c3nonc3c2[N+](=O)[O-])c1 | -4 | 44* | -9 | -6 | 4 | 38 | 14
COc1nccc(-c2ccc(F)cc2)c1C#N | -7 | 6 | -6 | 3 | -1 | -9 | /
Cc1ccc(NC(=O)N/C=C/c2ccccc2)cc1 | 27 | 9 | 2 | -3 | 11 | 26 | /
CC(O)CNc1nc(NCc2ccccc2)c2cnn(C)c2n1 (stereo not drawn) | -2 | 0 | 19 | -4 | -13 | / | /
Cc1ccc(SCc2nnc(NC(=O)c3ccccc3)s2)cc1 | 2 | 40* | 9 | 2 | 3 | -13 | 12
CC1=NN(c2ccc(C)cc2C)C(=O)C1C(c1ccccc1O)C1C(=O)N(c2ccc(C)cc2C)N=C1C (stereo not drawn) | -3 | 58* | 27 | 15 | 44 | -8 | 57*
COc1cc(C(=O)N(C)C2CCCCC2)cc(OC)c1OC | 12 | 14 | / | / | / | / | /
O=C(CN(c1cccc(C(F)(F)F)c1)S(=O)(=O)c1ccc(Cl)c([N+](=O)[O-])c1)NCc1ccccc1 | -6 | 3 | -5 | -11 | -10 | 47 | /
CC(=O)c1coc2c1cc(O)c1ccccc12 | 7 | 16 | 11 | -8 | 3 | 6 | /
O=C1Cc2ccccc2C(=O)N1OCc1ccc(Cl)cc1 | 4 | 92* | 52* | 28 | 71* | 0 | 64* | SENP8 conf-1=12;SENP6 confirm=28;SENP7 confirm=17;Casp3 SENP sel=15;Luc interf=4
COc1ccccc1/C=N/Nc1nncc2ccccc12 | 19 | 1 | 37 | 20 | 43 | 13 | /
